High-throughput results from PubChem BioAssay.
Rows were chosen to be rich in hits. Some 8.7% of all compounds tested hit in one or more screens of this group.
AMA1 RON2 block: qHTS for Inhibitors of AMA1-RON; Towards Development of Antimalarial Drug Lead: Primary Screen; Plasmodium falciparum AMA1 (3D7) - RON2 peptide interaction; AID 720542, 2013; hit rate 0.2% among 360,000; AlphaScreen AMA1-biotinylated RON2 peptide binding; Potency, µM (series often up to 58.2 µM), inactives show top-dose activity change, negative = inhibition, usual class: inhibitors;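 also: 0% = vehicle wells and -100% = peptide control; nearly all actives have a fitted effect of over 45% in size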
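AMA1 (3D7) with his tag at 25 nM final met compounds first, then biotinylated RON2 peptide at 25 nM; detection used donor plus acceptor beads, 10 µg/mL apiece, read by AlphaScreen after 30 min at room temperature.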
Pf growth 96h: Primary qHTS for delayed death inhibitors of the malarial parasite plastid, 96 hour incubation; P. falciparum luciferase reporter growth, 96 h; Potency, µM (top dose mostly 28.7 µM), for inactives: at the highest dose activity change, negative = inhibition, most hits filed as inhibitors; hit rate 6.9% among 320,000; AID 504834, 2011
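Cell-based qHTS: luciferase-tagged P. falciparum in erythrocytes (2% hematocrit, 0.05% parasitemia final) incubated with compounds for 96 hours, 37 C, 5% CO2; luciferase detection reagent then added and luminescence measured.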
VACV mCherry inh: qHTS for Stage-Specific Inhibitors of Vaccinia Orthopoxvirus: mCherry Reporter Primary qHTS; Vaccinia virus mCherry reporter infection, fluorescence; Potency, µM (titrated, usually from 36.5 µM), for the others: at the highest dose activity change, negative = inhibition, hits mostly inhibitors; hit rate 0.63% among 310,000; calls by dose curve; tested in A549 cells; also: nearly all actives have a fitted effect of over 35% in size
Pf growth 48h: Primary qHTS for delayed death inhibitors of the malarial parasite plastid, 48 hour incubation | P. falciparum luciferase growth in erythrocytes, 48 h | Potency, µM (series often up to 28.7 µM), inactives show at the top dose activity change, negative = inhibition, hits mostly inhibitors | hit rate 5.9% among 310,000
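Cell-based growth assay: transgenic P. falciparum expressing firefly luciferase, cultured in red cells within RPMI 1640 containing 0.5% w/v Albumax, 24 mM bicarbonate and gentamycin. A drop in luciferase activity indicates inhibition.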
VACV Venus inh: qHTS for Stage-Specific Inhibitors of Vaccinia Orthopoxvirus: Venus Reporter Primary qHTS. Vaccinia virus Venus reporter expression, fluorescence. Potency, µM (doses to about 36.5 µM), without a hit: at the highest dose activity change, negative = inhibition, most hits filed as inhibitors. hit rate 0.46% among 330,000. AID 720580, 2013; calls by dose curve; tested in A549 cells; also: nearly all actives have a fitted effect of over 30% in size
* hit, by the source's call; i = inactive; ? = inconclusive; · = no result shown; [ ] = another dose, or the depositor's remark. Unless noted, calls follow the shape of the dose curve; as a rule, active = well fitted curve in the direction sought with a large enough effect; inconclusive = small, poorly fitted or top-dose-only effect, or another doubt; inactive = no such curve, though single readings can be large; an effect the other way counts as inactive or inconclusive. Unless noted, % is scaled to controls: 0 for no effect and ±100 for the full control effect; potency is read from the fitted curve at half-maximal effect.

SMILES	AMA1 RON2 block	Pf growth 96h	VACV mCherry inh	Pf growth 48h	VACV Venus inh
CN(Cc1ccccc1)C(=O)C1CCC(CNS(=O)(=O)c2cccc3cccnc23)CC1 (stereo not given)	4%	?	·	?	·
Nc1c(C(=O)Nc2ccccc2)sc2nc(N3CCOCC3)c3c(c12)CCCC3	20%	·	-22%	·	-27%
CCOP(=S)(OCC)SCCSCC	24%	?	i	19%	-7%
COc1ccccc1OCC(=O)Nc1cc(Cl)ccc1N1CCCCC1	-9%[11.6 µM]	?	i	10µM*	-19%
NNC(=O)CNC(c1ccccc1)c1cc(Br)ccc1NC(=O)CCN1CCOCC1 (stereo not given)	5%	9.3µM*	·	12µM*	6%
O=S(=O)(Nc1ccc(C(F)(F)F)cc1)c1cnc[nH]1	0%	0%	i	6%	-20%
Cc1nn(-c2ccc(Cl)cc2)c2nc(-c3cccnc3)cc(C(F)(F)F)c12	·	·	-9%	·	-11%
Cc1ccc(COc2ccc(/C=N/O)cc2)cc1	-20%	41%	-6%	130%	-21%
O=C(c1ccc(S(=O)(=O)N2CCCC2)cc1)N1CCC(CN2C(=O)c3cccc4cccc(c34)C2=O)CC1	0%	1.3µM*	-9%	12µM*	-10%
CC1(C(=O)NCc2ccc(Cl)c(Cl)c2)Oc2cccnc2NC1=O (stereo not given)	4%	5.2µM*	-6%	?	-3%
C[C@]12CC[C@@H]3c4ccc(O)cc4CC[C@H]3[C@@H]1CCC2=O	-2%	13µM*	-5%	?	-9%
CC(C)C(=O)Nc1nnc(S(=O)(=O)N(C)c2ccc(Cl)cc2)s1	6%	2.9µM*	-24%	14%	-9%
CCOc1ccc(CN2CCN(S(=O)(=O)c3ccc(NC(C)=O)cc3)CC2)cc1OC	?	-17%	i	?	-20%
COc1ccc(C)cc1N(CC(=O)NCCSCc1cccc(Cl)c1)S(C)(=O)=O	-17%	12µM*	-27%	0%	-18%
Cc1cc(C)cc(NC(=O)Cn2c(=O)n(Cc3ccco3)c(=O)c3oc4ccccc4c32)c1	·	·	-25%	·	-22%
Cc1ccc(CNC(=O)CCCCCn2c(=O)c3sccc3n(CC(=O)N(C)c3ccccc3)c2=O)cc1	·	·	-2%	·	5%
COc1ccc(-c2c[n+]3c4n2CCCCC4=C(c2ccccc2)C3)cc1	20%	6.6µM*	·	?	·
Cc1ccc(C(C(=O)NC2CCCC2)N(C(=O)Cc2cccs2)c2ccc3c(c2)OCCO3)cc1 (stereo not given)	-1%	?	-6%	3.3µM*	-21%
CCc1ccc(N2C=C(C(=O)OC)C(c3ccc(OC)cc3)C(C#N)=C2N)cc1 (stereo not given)	19%	·	?	·	?
CCOc1cc(C#N)c(NC(=O)c2cccc(S(=O)(=O)N3CCOCC3)c2)cc1OCC	·	·	-1%	·	-11%
CC1=CC(C)(C)N2C(=O)C(=O)c3cc(OC(=O)c4ccco4)cc1c32	?	92%	-16%	-12%	2%
OC(c1cccnc1)c1ccc2c(c1)CN(Cc1ccc(-c3ccccc3Cl)o1)CCO2 (stereo not given)	·	·	0%	·	-7%
CC(=O)Nc1ccc(C(=O)Nc2ccc(S(=O)(=O)NCC3CCCO3)cc2)cc1 (stereo not given)	6%	0%	·	13µM*	·
CNS(=O)(=O)c1cn(CC(=O)Nc2ccc(C(C)=O)cc2)cc1S(=O)(=O)NC	·	·	0%	·	-2%
CC(=O)Nc1ccc(C(=O)CSc2nnc(-c3ccc(O)cc3)n2CC2CCCO2)cc1 (stereo not given)	7%	-6%	?	·	-10%
SMILES	AMA1 RON2 block	Pf growth 96h	VACV mCherry inh	Pf growth 48h	VACV Venus inh
CC(=O)Nc1nonc1-c1nnc(SCC(=O)Nc2ccc(C)c(Cl)c2)n1C	·	·	-8%	·	-10%
COc1ccc(C)cc1NC(=O)CN1C(=O)COc2ccc(C)cc21	-2%	5.2µM*	-13%	-10%	-10%
COc1ccc(-c2cc(=O)c3c(OC)c(OC)c(OC)cc3o2)cc1	-6%	12µM*	-5%	?	-4%
CSc1ccccc1NC(=O)COc1ccc(Cl)cc1C	29%	6%	-8%	-9%	3%
CCN(CC)CCOC(=O)c1ccc(N/C=C(/C#N)c2nc(-c3cccc(OC)c3)cs2)cc1	-10%	0.47µM*	-1%	?	-16%
COc1ccc(C(=O)COC(=O)C(C(C)C)N2C(=O)C3C4C=CC(C4)C3C2=O)cc1 (stereo not given)	0%	·	-14%	-16%	-5%
CN1C2CCC1CC(OC(=O)C(O)c1ccccc1)C2 (stereo not given)	·	·	-8%	·	-11%
CCOC1OC2C(CO)OC(n3cnc4c(N)ncnc43)C2O1 (stereo not given)	-7%	4.7µM*	i	0%	-7%
COC1CCCCC1Nc1ccc(C)c(C)c1 (stereo not given)	?	2.1µM*	-16%	-6%	-1%
CCN(CC)C(=O)c1sc2c(c1C)c(=O)n(-c1ccc(OC)cc1OC)c(=O)n2CC(=O)c1ccc(Cl)cc1	·	·	-23%	·	-13%
O=C(NCc1ccco1)C1CCN(S(=O)(=O)c2cccc([N+](=O)[O-])c2)CC1	-8%	-10%	-2%	9.3µM*	-1%
CCc1ccc(NC(=O)Cn2c(=O)n(Cc3nc(-c4ccccc4)no3)c(=O)c3cc4c(cc32)OCO4)cc1	·	·	-4%	·	-10%
Oc1ccc(-[n+]2c(-c3ccccc3)cc(-c3ccccc3)cc2-c2ccccc2)cc1	-12%	0.13µM*	-9%	0.37µM*	?
CNC(=O)c1nnsc1S(=O)c1ccc(Cl)cc1 (stereo not given)	0%	?	-28%	15µM*	-21%
COc1ccccc1S(=O)(=O)Cc1ccc(C(=O)N2CCN(c3cccc(Cl)c3)CC2)o1	-14%	4%	·	12µM*	·
COc1ccc(-c2[nH]ncc2C(=O)NCc2ccccc2OC)cc1	·	·	-16%	·	-13%
COc1ccc(CNC(=O)CN(C(=O)c2csnn2)c2ccc(C(C)=O)cc2)cc1	12%	0%	-4%	10µM*	0%
CCc1cc2c(nc1CC)CCN(CC/C(C)=N/O[C@@H](C)c1cc(-c3c(C)cc(C)cc3C)no1)C2	·	7.4µM*	·	?	·
CN(C(=S)NC(=O)c1ccc(Cl)cc1)C1CCCCC1	82%	10µM*	-13%	?	-16%
CCCCCn1c(=O)c(C(=O)NCCc2ccccc2)c(O)c2ccccc21	42%	5.9µM*	-19%	15µM*	-14%
CCN(CCCNC(=O)c1nn(-c2ccc(C)cc2)c(=O)c2c1c1ccccc1n2C)c1ccccc1	·	·	-23%	·	-10%
Cc1ccc(-c2cc[n+](Cc3ccccc3)cc2)cc1	8%	296%	-29%	0.93µM*	-15%
